Assay outcomes (PubChem BioAssay)
AMA1-RON2 inh – qHTS for Inhibitors of AMA1-RON; Towards Development of Antimalarial Drug Lead: Primary Screen; Plasmodium falciparum AMA1 (3D7) - RON2 peptide interaction; AlphaScreen AMA1-biotinylated RON2 peptide binding; Potency, µM (top dose mostly 58.2 µM), hits mostly inhibitors; 0.2% of 360,000 active; AID 720542, 2013; note: nearly all actives have a fitted effect of over 45% in size
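AMA1 (3D7) with his tag at 25 nM final met compounds first, then biotinylated RON2 peptide at 25 nM; detection used donor plus acceptor beads, 10 µg/mL apiece, read by AlphaScreen after 30 min at room temperature.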
Pf growth 96h – Primary qHTS for delayed death inhibitors of the malarial parasite plastid, 96 hour incubation; P. falciparum luciferase reporter growth, 96 h; Potency, µM (titrated, usually from 28.7 µM), hits mostly inhibitors; 6.9% of 320,000 active; AID 504834, 2011
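P. falciparum expressing integrated firefly luciferase grown in erythrocytes (2% hematocrit, 0.05% parasitemia final) with compounds for 96 hours at 37 C, 5% CO2. Growth inhibition read as loss of luminescence after adding luciferase detection reagent.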
Pf growth 48h – Primary qHTS for delayed death inhibitors of the malarial parasite plastid, 48 hour incubation; P. falciparum luciferase growth in erythrocytes, 48 h; Potency, µM (series often up to 28.7 µM), actives largely listed as inhibitors; 5.9% of 310,000 active; AID 504832, 2011
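Luciferase-expressing P. falciparum in infected erythrocytes (2% hematocrit, 0.1% parasitemia final) in RPMI 1640/0.5% Albumax were exposed to compound for 48 hours at 37 C, 5% CO2; growth read as luminescence.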
CHX counter – Cycloheximide Counterscreen for Small Molecule Inhibitors of Shiga Toxin; cell reporter, cycloheximide protein synthesis inhibition counterscreen; max response, %; AID 2314, 2010; 12% of 300,000 active; in the data active = max response mostly above about 13%, no sharp cut-off; inactive = mostly below about 14%; note: read at 38.3 µM for the half of the compounds with a filed dose
Shiga toxin inh – A qHTS for Small Molecule Inhibitors of Shiga Toxin; inhibition, % at 38.7 µM; AID 2315, 2010; Vero cells, Shiga toxin protein synthesis inhibition reporter; 9.2% of 290,000 active; in the data active = inhibition mostly above about 28%, no sharp cut-off; inactive = mostly below about 43%
HCV inh – qHTS Assay for Inhibitors of Hepatitis C Virus (HCV) | Huh7.5.1 HCVcc-Cre infection, luciferase reporter, 44 h | Potency, µM (doses to about 41.8 µM), hits mostly inhibitors | 3.4% of 340,000 active
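Infectious HCV cell culture screen: compound-treated cells (1,000/well, pre-plated 4 h) are infected with HCVcc-Cre at roughly 0.5 moi and grown 44 h. Infection is quantified by luciferase signal after 15 min substrate incubation at room temperature.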
Hits are given with their value; n = inactive; u = inconclusive; x = not tested or not shown; + = active, no number; ! = not active in a repeat; [ ] = dose if it differs, or a comment. An excerpt weighted towards active compounds, which were near 21% of everything screened. Unless noted, calls come from the whole dose curve; as a rule, active = well fitted curve in the direction sought with a large enough effect; inconclusive = small, poorly fitted or top-dose-only effect, or another doubt; inactive = no such curve, though single readings can be large; an effect the other way counts as inactive or inconclusive.

SMILES	AMA1-RON2 inh	Pf growth 96h	Pf growth 48h	CHX counter	Shiga toxin inh	HCV inh
O=C(NCCN1CCN(C(=O)c2cccc(OC(F)F)c2)CC1)c1cccc(OC(F)F)c1	n	x	x	x	x	u
COc1ccc(C(=O)Nc2ccc(C)c(S(=O)(=O)N3CCCCCC3)c2)cc1	n	n	u	n	n	31.6µM
Cc1ccc(-c2nc(CS(=O)CC(=O)NCCCN3CCN(Cc4ccccc4)CC3)c(C)o2)cc1 (stereo not drawn)	n	6.6µM	u	n	n	10µM
CCOC(=O)C1CCCN(c2nc3ccccc3nc2C(C#N)C(=O)OC(C)COC)C1 (stereo not drawn)	n	u	u	n	n	n
Cc1ccc(NC(=O)Nc2cnccn2)cc1	n	n	n	63	72	n
O=C(NC(=S)Nc1ccccc1O)c1cccnc1	n	n	n	n	x	n
Cc1cccc(C)c1OCc1cc(C(=O)NC2CCC2)no1	n	n	u	37	37	u
CC[C@@H]1C=C(C(=O)O)[C@H](c2ccc3c(c2)OCO3)N1S(=O)(=O)c1ccc(C)cc1	n	x	x	x	x	31.6µM
COc1ccc(-n2cc(C(=O)c3ccccc3O)cn2)cc1	n	n	n	n	n	n
COC(=O)[C@@]12C[C@@H](CC(=O)NCCC(C)C)C(=O)N(Cc3cccc4ccccc34)C1=CCC(C)(C)C2	n	x	x	x	x	x
C(#Cc1ccccc1)Cn1nnc2ccccc21	n	n	n	37	49	n
Cc1cc2ccccc2n1CCNC(=O)c1cccs1	u	u	n	17.0	31.5	n
O=[N+]([O-])c1cccc(-c2ncc3ccccn23)c1	n	n	u	31	68	n
CCCC(C)Sc1nc2c([nH]1)c(=S)n(C)c(=O)n2C (stereo not drawn)	n	x	x	x	x	n
FC(F)(F)c1cccc(CNC2CCN(Cc3ccccc3)CC2)c1	n	u	2.6µM	n	n	u
Cc1ccc(C)c(N2CCN(S(=O)(=O)c3ccc4c(c3)NC(=O)CO4)CC2)c1	n	13µM	n	n	n	n
COc1cc(CNc2ncnc3ccc(-c4c(C)noc4C)cc23)cc(OC)c1OC	x	x	x	n	n	x
Cc1nc2cc(NC(=O)N3CCCC3)ccc2n1C	n	n	n	n	n	n
NS(=O)(=O)c1ccc(CCNC(=O)C2CCN(S(=O)(=O)c3ccccc3)CC2)cc1	n	n	n	n	n	n
c1ccc2c(c1)oc1c(NCc3ccc4c(c3)OCO4)ncnc12	n	n	n	n	n	u
Cc1ccc(NC(=O)c2ccc(F)cc2)cc1S(=O)(=O)N1CCCCCC1	n	u	n	n	n	u
Cc1noc(NS(=O)(=O)c2ccc(N/C=C/C(=O)c3ccc(F)cc3)cc2)c1C	n	n	n	33	69	n
CC(C)c1ccc(NC(=O)c2ccc(-c3ccnn3C)c3ccoc23)cc1	n	x	x	x	x	x
COc1ccc(C(=O)c2ccccc2)c(O)c1	n	15µM!	u	26	+	n
O=c1c(Cl)c(NCc2ccccc2)cnn1C12CC3CC(CC(C3)C1)C2	n	10µM	u	n	n	n
SMILES	AMA1-RON2 inh	Pf growth 96h	Pf growth 48h	CHX counter	Shiga toxin inh	HCV inh
COc1ccccc1NC(=O)c1ccc(COc2ccccc2OC)cc1	n	x	x	x	x	n
Cc1ccc(S(=O)(=O)N2CCCC2C(=O)Nc2nc3ccccc3s2)cc1 (stereo not drawn)	n	u	u	14	n	n
COc1ccccc1C1(CCNC(C)c2cccs2)CCOC(C(C)C)C1 (stereo not drawn)	n	8.3µM	8.3µM	n	n	u
CN(C(=O)c1c[nH]c(=O)cc1C(F)(F)F)c1ccc(Cl)c(Cl)c1	n	n	12µM	n	n	n
Cc1cc(O)c(C=O)c2c1C(=O)Oc1c(CO)c(O)c3c(c1O2)C(O)OC3=O (stereo not drawn)	1.1µM	n	n	n	n	n
N/C(=N\OC(=O)c1cccc(Br)c1)c1ccncc1	n	n	n	34.9	83.4	n
O=C(Nc1cccc(S(=O)(=O)N2CCCC2)c1)c1ccc2c(=O)n3c(nc2c1)CCCCC3	n	5.22µM	u	n	n	2.82µM
O=C(OCc1ccccc1)N(CCCCN(CCCNCc1ccccc1)C(=O)OCc1ccccc1)CCCNCc1ccccc1	u	x	x	x	x	10µM
COc1ccc(S(=O)(=O)Cc2ccc(C(=O)NC(C)C)o2)cc1	n	n	n	n	n	n
NS(=O)(=O)c1ccc(NS(=O)(=O)c2ccc(NC(=O)C3CC3)cc2)cc1	n	n	u	n	n	n
CC1(C)C(CSc2nc3ccccc3[nH]2)C1(Cl)Cl (stereo not drawn)	n	u	n	n	72	u
COc1ccccc1CC1CC(=O)N(c2cccc(Cl)c2C)C1=O (stereo not drawn)	n	n	n	n	n	n
O=C(Nc1ccc([N+](=O)[O-])cc1)C(Cc1ccccc1)N1C(=O)c2cccc3cccc(c23)C1=O (stereo not drawn)	n	u	5.2µM	n	n	n
CCOC(=O)CSc1nc2cc(C)ccc2cc1C#N	n	u	n	41	100	u
COc1cc2c(c(Br)c1N)-c1cc(Br)c(N)cc1C2=O	n	x	x	x	x	x
CCN(CC)C(C(=O)Nc1ccc2c(c1)OCO2)c1ccccc1 (stereo not drawn)	n	x	n	n	n	n
Cc1ccc(C(=O)C[n+]2cccc(C(N)=O)c2)cc1	u	n	n	n	n	n
COc1ccccc1C(=O)NCC(=O)N1CCN(S(=O)(=O)c2ccccc2C(F)(F)F)CC1	n	8.3µM	u	x	x	n
CCC/C=C(\CCC)C(NS(=O)(=O)c1cccc2cccnc12)c1ccc(C(=O)OC)cc1 (stereo not drawn)	n	13µM	u	n	n	n[8.37 µM]
CCN(CC)C(=S)SC1CCCCN(C(=O)c2ccc(F)cc2)C1=O (stereo not drawn)	n	n	n	n	n	n
COc1cc(NS(=O)(=O)c2ccc(NC(=O)/C=C/C(=O)O)cc2)nc(OC)n1	n	n	n	n	n	n
CCC(C)NC(=O)c1cc2c(=O)n(CC)c3ccccc3c2s1 (stereo not drawn)	n	u	n[0.00184 µM]	12	n	u
O=S(=O)(c1ccccc1)n1nc(-c2ccccc2)nc1NCc1ccco1	n	n	n	30.5	74.2	n
COc1ccc(CN(CC(=O)NCc2ccc(F)cc2)C(=O)CCC(=O)Nc2cc(C)ccn2)cc1	n	n	n	n	n	n
COc1ccc2cc(C(=O)C3CCCN(C(=O)c4ccnn4C)C3)ccc2c1 (stereo not drawn)	n	u	u	n	39.3	u
Cc1ccc(S(=O)(=O)n2cnc3cc([N+](=O)[O-])ccc32)c(C)c1C	n	n	n	n	n	n
Cc1ccc(OCc2nc(-c3ccccn3)n[nH]2)cc1	u	x	n	32	n	u
COc1cccc(-c2ccc3c(N)c(C(=O)NC4CC4)sc3n2)c1	n	n	n	36.5	103.5	n
Cc1cccc(NNC(=O)c2c(F)cccc2Cl)c1	n	n	n	n	n	u
Brc1ccc2c(c1)OCCOCCOCCOCCOCCO2	n	10µM	n	n	n	n
